Measurements published in PubChem BioAssay (EPA / NIEHS).
The source made the active and inactive calls. Rule for the calls: active = hit-call score of the fitted dose curve at least 0.9, where 1 is the maximum; inactive = score below 0.9.

Assay: APR_HepG2_p53Act_1hr: Apredica 1-hour HepG2 Assay for p53 Activation (AID 2282671)
Conditions: high-content imaging, actives raise or lower the signal
Protocol: APR_HepG2_1hr is a cell-based, multiplexed-readout assay that uses HepG2, a human liver cell line, with measurements taken at 1 hour after chemical dosing in a 384-well plate.APR_HepG2_p53Act_1hr is one of 10 assay component(s) measured or calculated from the APR_HepG2_1hr assay. It is designed to make measurements of dna content, a form of viability reporter, as detected with fluorescence intensity signals by HCS Fluorescent Imaging technology.Data from the assay component APR_HepG2_p53Act_1hr was analyzed into 1 assay endpoint. This assay endpoint, APR_HepG2_p53Act_1hr, was analyzed with bidirectional fitting relative to DMSO as the negative control and baseline of activity. Using a type of viability reporter, measures of protein for gain or loss-of-signal activity can be used to understand the signaling at the pathway-level as they relate to the gene TP53. Furthermore, this assay endpoint can be referred to as a primary readout, because this assay has produced multiple assay endpoints where this one serves a signaling function. To generalize the intended target to other relatable targets, this assay endpoint is annotated to the dna binding intended target family, where the subfamily is tumor suppressor.
Cells were treated with dimethyl sulfoxide (DMSO) as a solvent control at a final concentration of 0.5% v/v or with compounds in DMSO with a resulting final DMSO concentration of 0.5% v/v. Compound treatment was done at concentrations of 0.39, 0.78, 1.56, 3.12, 6.24, 12.5, 25, 50, 100, and 200 uM in duplicate on each plate. Cells were treated with compounds for 1, 24, or 72 hr. Carbonyl […] m-chloro-phenylhydrazone (CCCP) and taxol were used as positive controls for mitochondrial function and cytoskeletal stability, respectively; DMSO served as the negative control for this experiment. Cells were fixed by the direct addition of 50 uL formaldehyde in Hank's Balanced Salt Solution (HBSS) to a final concentration of 3.7%. After incubation in the fixation medium for 30 min at room temperature (293-298 K), cells were rinsed twice with HBSS and treated with cell permeabilization buffer (16 uL of 0.5% Triton X-100) for 10 min at room temperature (293-298 K) before labeling. For mitochondrial membrane potential and mitochondrial measurements, pre-fixed cells were incubated with 50 uL of MitoTracker Red CMXRos (Invitrogen) at a concentration of 250 nM for 30 min before fixation. In the remaining cases, post-fixed cells were labeled by incubation with a multiplexed mixture of primary antibodies in HBSS for 60 min at room temperature (293-298 K) to detect immunoreactivity of c-Jun (1:500), phospho-histone H3 (1:100), phospho-histone H2A.x (1:200), p53 (1:400), alpha-tubulin (1:200) and Hoechst 33342 (2 ug/mL). Cells were labeled for multiplexed imaging on two separate plates: a) Hoechst 33342, MitoTracker Red, phospho-histone H3, and alpha-tubulin, and b) Hoechst 33342, phospho-histone H2A.x, and c-Jun. A final rinse with HBSS (50 uL) was performed before analysis. The primary and secondary antibodies for the proteins were phospho-histone H3 (rabbit anti-phospho-histone H3 and FITC-donkey anti-rabbit IgG), phospho-histone H2A.x (mouse anti-phospho-histone H2A.x and FITC-donkey anti-mouse IgG), c-Jun (rabbit anti-phospho-c-Jun and Cy3-donkey anti-rabbit IgG), p53 (sheep anti-p53 and Cy5-donkey anti-sheep IgG), alpha-tubulin (mouse anti-alpha-tubulin and Cy5-donkey anti-mouse IgG). These antibodies are available as the CellCiphr HepG2 assay kit (Millipore).Digital images of each well were captured using a Cellomics ArrayScan VTI (Thermo Scientific Cellomics) (0.8 NA objective, 0.63x optical coupler, and XF-93 filter set) at 20x magnification. The images were acquired using the autofocus feature of the ArrayScan instrument, which entails the following steps. First, the camera focuses on channel 1 (Hoechst 33342), where nuclei are identified. Second, a Z offset of 1 um is used for capturing mitochondria (MitoTracker Red). […]
With `O=C1c2ccccc2C(=O)N1SC(Cl)(Cl)Cl` the outcome was “inactive”.
For `Cc1cc(C)nc(NC(=O)NS(=O)(=O)c2ccccc2C(=O)OC2COC2)n1`, the outcome was “inactive”.
For `COC(=O)c1ccccc1S(=O)(=O)NC(=O)Nc1nc(C)nc(OC)n1`, the outcome was “inactive”.
In the case of `O=C(O)C(F)(F)C(F)(F)C(F)(F)C(F)(F)C(F)(F)C(F)(F)C(F)(F)F`, the outcome is reported as “inactive”.
With `N#Cc1c(Cl)c(Cl)c(Cl)c(C#N)c1Cl` the outcome was “inactive”.
With `COP(=S)(OC)Oc1ccc(SC)c(C)c1` the outcome was “inactive”.
For `Oc1ccc(Cl)cc1Cc1ccccc1`, the outcome was “inactive”.
With `CC(C)(C)C(O)/C(=C\c1ccc(Cl)cc1Cl)n1cncn1` (stereo not given) the outcome was “inactive”.
In the case of `COC(=O)c1ccccc1CS(=O)(=O)NC(=O)Nc1nc(OC)cc(OC)n1`, the outcome is reported as “inactive”.
With `CC(C)OC(=O)Nc1cccc(Cl)c1` the outcome was “inactive”.
For `CC1(C)C(C=C(Cl)Cl)C1C(=O)OC(C#N)c1ccc(F)c(Oc2ccccc2)c1` (stereo not given), the outcome was “inactive”.
In the case of `CN1CSC(=S)N(C)C1`, the outcome is reported as “inactive”.
With `CNC(=O)Oc1ccccc1OC(C)C` the outcome was “inactive”.
In the case of `CC(C)(C)C(O)C(Oc1ccc(Cl)cc1)n1cncn1` (stereo not given), the outcome is reported as “inactive”.
With `C[C@H]1[C@H](c2ccc(Cl)cc2)SC(=O)N1C(=O)NC1CCCCC1` the outcome was “inactive”.
With `CC[C@H](C)[C@H]1O[C@]2(C=C[C@@H]1C)C[C@@H]1C[C@@H](C/C=C(\C)[C@@H](O[C@H]3C[C@H](OC)[C@@H](O[C@H]4C[C@H](OC)[C@@H](O)[C@H](C)O4)[C@H](C)O3)[C@@H](C)/C=C/C=C3\CO[C@@H]4[C@H](O)C(C)=C[C@@H](C(=O)O1)[C@]34O)O2` (tested in a mixture with another compound) the outcome was “inactive”.
For `ClC1C(Cl)C(Cl)C(Cl)C(Cl)C1Cl` (stereo not given), the outcome was “inactive”.
With `O=C(Nc1ccccc1)Nc1cnns1` the outcome was “inactive”.
In the case of `CC1(c2ccc(Oc3ccccc3)cc2)OC(=O)N(Nc2ccccc2)C1=O` (stereo not given), the outcome is reported as “inactive”.
With `COC(=O)c1ccccc1S(=O)(=O)NC(=O)N(C)c1nc(C)nc(OC)n1` the outcome was “inactive”.
With `CCOCN(C(=O)CCl)c1c(C)cccc1CC` the outcome was “inactive”.
In the case of `COc1cc(OC)nc(NC(=O)NS(=O)(=O)c2cc(NC=O)ccc2C(=O)N(C)C)n1`, the outcome is reported as “inactive”.
In the case of `CCc1ccc(C(=O)NN(C(=O)c2cc(C)cc(C)c2)C(C)(C)C)cc1`, the outcome is reported as “inactive”.
In the case of `O=C(O)CCCOc1ccc(Cl)cc1Cl`, the outcome is reported as “inactive”.
With `Oc1cc(Cl)ccc1Oc1ccc(Cl)cc1Cl` the outcome was “inactive”.
For `CNC(=O)Oc1cccc(N=CN(C)C)c1`, the outcome was “inactive”.
In the case of `COP(=S)(OC)Oc1ccc([N+](=O)[O-])cc1`, the outcome is reported as “inactive”.
With `COc1nn(CSP(=S)(OC)OC)c(=O)s1` the outcome was “inactive”.
In the case of `CC(C)N(C(=O)COc1nnc(C(F)(F)F)s1)c1ccc(F)cc1`, the outcome is reported as “inactive”.
For `CCC(C)(C)C(=O)OC1=C(c2ccc(Cl)cc2Cl)C(=O)OC12CCCCC2`, the outcome was “inactive”.
With `CCS(=O)(=O)c1cccnc1S(=O)(=O)NC(=O)Nc1nc(OC)cc(OC)n1` the outcome was “inactive”.
For `O=C(O)COc1ccc(Cl)cc1Cl`, the outcome was “inactive”.
For `CCC(C)(NC(=O)c1cc(Cl)c(C)c(Cl)c1)C(=O)CCl` (stereo not given), the outcome was “inactive”.
In the case of `CCCN(CCOc1c(Cl)cc(Cl)cc1Cl)C(=O)n1ccnc1`, the outcome is reported as “inactive”.
For `O=S(=O)(O)C(F)(F)C(F)(F)C(F)(F)C(F)(F)C(F)(F)C(F)(F)C(F)(F)C(F)(F)F`, the outcome was “inactive”.
For `O=S1OCC2C(CO1)C1(Cl)C(Cl)=C(Cl)C2(Cl)C1(Cl)Cl` (stereo not given), the outcome was “inactive”.
With `[2H]C1([2H])[n+]2ccccc2-c2cccc[n+]2C1([2H])[2H]` the outcome was “inactive”.
With `O=[N+]([O-])c1c(Cl)c(Cl)c(Cl)c(Cl)c1Cl` the outcome was “inactive”.
In the case of `CCOc1nc(NC)nc(NC(=O)NS(=O)(=O)c2ccccc2C(=O)OC)n1`, the outcome is reported as “inactive”.
In the case of `CCN(CC)C(=O)SCc1ccc(Cl)cc1`, the outcome is reported as “inactive”.
